The OligoGym collection
Further: reference of the scale not given here.

Each sequence was assayed against SNCG (assay: pooled miR-30 sensor sort-seq; sequence = guide strand). Details: shRNA.
In the case of CTGTACAACATTCTCCTTGGTC, the sensor-assay potency score (higher = more potent) is reported as -1.03.
TTGCGCACCACCCCGGAGGTGA was tested, and the sensor-assay potency score (higher = more potent) was -1.19.
TGCTTGGTCTTTTCCACCGCAC showed a sensor-assay potency score (higher = more potent) of -1.01.
In the case of TTGGATGCCACACCCTCCTGTT, the sensor-assay potency score (higher = more potent) is reported as -1.09.
Work on TTGGTCTTCTCGGCCACTGAGG yielded a sensor-assay potency score (higher = more potent) of -1.32.
Sequence TGGTCTTCTCAGCTGCTTCCGT has a sensor-assay potency score (higher = more potent) of -1.23.
TCTCTTTGGATGCCACACCCTC was tested, and the sensor-assay potency score (higher = more potent) was -1.21.

The sequences below were run against SNN in the same assay as above. Details: shRNA.
TTCTCTCCACGCACGGTCCCTT gave a sensor-assay potency score (higher = more potent) of -1.08.
TTTCTCTCCACGCACGGTCCCT showed a sensor-assay potency score (higher = more potent) of -1.1.
TCAGCTTGGCCTTTCTCTCCAC gave a sensor-assay potency score (higher = more potent) of -0.343.
AATGAGGATGACGATGACTGTG was tested, and the sensor-assay potency score (higher = more potent) was -0.905.
TTGGGAGTCATCAGCTTGGCCT showed a sensor-assay potency score (higher = more potent) of -0.835.
ATGACGATGACTGTGACCACGC was tested, and the sensor-assay potency score (higher = more potent) was -0.588.
TTACAGTAGTAGCTCCATCAAA gave a sensor-assay potency score (higher = more potent) of -1.39.
Sequence TCCTCTGACTGGCTGATGCGCT has a sensor-assay potency score (higher = more potent) of -1.54.
TGACTGGCTGATGCGCTGCAGC gave a sensor-assay potency score (higher = more potent) of -1.74.
Sequence TCCTCGTCCTCTGACTGGCTGA has a sensor-assay potency score (higher = more potent) of -1.43.
Work on TTGGCCTTTCTCTCCACGCACG yielded a sensor-assay potency score (higher = more potent) of -1.27.
TCTCCTCGTCCTCTGACTGGCT was tested, and the sensor-assay potency score (higher = more potent) was -0.606.

These sequences were tested against SNRNP200 in the same assay as above. Details: shRNA.
TTCACTAGCACATGGTATCTGG was tested, and the sensor-assay potency score (higher = more potent) was -0.256.
Work on TTGAACTCAGAGGACAATGAGA yielded a sensor-assay potency score (higher = more potent) of -0.903.
TTGTTCTCAATGGTCTTGGTGA was tested, and the sensor-assay potency score (higher = more potent) was -0.0384.
Sequence TTCTTGAAGAAATCCTTCTTGG has a sensor-assay potency score (higher = more potent) of -0.674.
Sequence TACAGTGTTAAACACCTGGGTC has a sensor-assay potency score (higher = more potent) of -1.05.
In the case of TATCTTGGTAAAGACTCTCAAA, the sensor-assay potency score (higher = more potent) is reported as -1.23.
TGCACTGACAACTCCAACTTGG was tested, and the sensor-assay potency score (higher = more potent) was -0.38.
In the case of TTTCATTCTTTAGAACAGCTAG, the sensor-assay potency score (higher = more potent) is reported as 0.0872.
Work on AATATCGCTCGCATCAACCGGC yielded a sensor-assay potency score (higher = more potent) of 0.041.
TGTAATGAGGTGCTCGTCCTGG gave a sensor-assay potency score (higher = more potent) of -0.352.
TACTTGACCAGATTGTTCTTGT was tested, and the sensor-assay potency score (higher = more potent) was 0.676.
TTGCAGAAGAACGTTGATCTTA showed a sensor-assay potency score (higher = more potent) of -0.0878.

Each sequence was assayed against SNRNP70 in the same assay as above. Details: shRNA.
TTAAGCTCTGTCTCCACTTCTT showed a sensor-assay potency score (higher = more potent) of -0.388.
In the case of TTTGATAGGTCCGTACACCTCA, the sensor-assay potency score (higher = more potent) is reported as 0.253.
In the case of TAGCGGGAGGTGTCATCGCGGC, the sensor-assay potency score (higher = more potent) is reported as -0.939.
Work on TAAGCTCTGTCTCCACTTCTTG yielded a sensor-assay potency score (higher = more potent) of -0.943.
Work on TTCATGTGGCAGTTTCTCCAGG yielded a sensor-assay potency score (higher = more potent) of -0.18.
TACACCTCAAACTCTCTCCGGA was tested, and the sensor-assay potency score (higher = more potent) was 0.28.
AATCTTCTTGCCATCTGCGTGT was tested, and the sensor-assay potency score (higher = more potent) was -0.116.
TTGATAGGTCCGTACACCTCAA showed a sensor-assay potency score (higher = more potent) of -0.456.
With TCGCTCGTGTTCGTACTCGATG the sensor-assay potency score (higher = more potent) was -1.13.
